A number with no mark means an inactive call. Records with an inconclusive call do not appear. Calls of active or inactive are those of the source. Unless noted, calls follow the shape of the full dose curve.

Test [1] can be described thus: Nuclear factor erythroid 2-related factor 2/antioxidant responsive element (Nrf2/ARE) small molecule agonists: qHTS cell viability counter screen in human keratinocytes (AID 1919968; active = well fitted cell-killing curve with a large enough effect in the repeat runs; also: nearly all actives have a fitted effect of over 55% in size). The method in brief: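 CellTiter-Fluor fluorescence, read 1 h after reagent, gave viability in the same wells as the ARE-luciferase assay. KeratinoSens cells (1,500/well) had 23 h compound exposure at 37 C/5% CO2 following 5 h plating.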

The nature of test [2]: Nuclear factor erythroid 2-related factor 2/antioxidant responsive element (Nrf2/ARE) small molecule agonists: luciferase reporter gene qHTS assay in human keratinocytes (AID 1919969). Also: nearly all actives have a fitted effect of over 35% in size. Background: A reporter such as luciferase makes a cellular process visible.
For test [3], the target named is Gonadotropin-releasing hormone receptor (Homo sapiens) (UniProt P30968). Nature of the test: Human gonadotropin-releasing hormone receptor (GnRHR) small molecule agonists, calcium flux assay in GnRHR-HEK293 cells (AID 1920063). Also: nearly all actives have a fitted effect of over 35% in size. Also: potency is read from the fitted curve at half-maximal effect. The method in brief:
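Agonist mode: compounds at 15 concentrations, in triplicate, went onto calcium dye-loaded GnRHR-HEK293 cells. Intracellular calcium was then followed as 480/540 nm fluorescence at 1 s intervals over 3 min.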

The nature of test [4]: p53 small molecule agonists, cell-based qHTS assay with human liver microsomes: qHTS cell viability counter screen (AID 1963579). Also: nearly all actives have a fitted effect of over 45% in size. The method in brief: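 Metabolically activated exposure: compounds, human liver microsomes and NADPH (0.5 mg/mL final apiece) were added to p53RE-bla cells seeded 5 h earlier, left 16 h at 37 C, and then assessed for viability by CellTiter-Glo luminescence.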
A general note: In qHTS, concentration-response curves come from the screen itself.

A short description of test [5]: p53 small molecule agonists, cell-based qHTS assay with rat liver microsomes: qHTS cell viability counter screen (AID 1963580). Also: nearly all actives have a fitted effect of over 45% in size. The method in brief: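 After the beta-lactamase ratio was read, CellTiter-Glo was added to the same wells and luminescence measured at 30 min; cells had been treated 16 h at 37 C with compounds, rat liver microsomes and NADPH (0.5 mg/mL final each).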

The nature of test [6]: p53 small molecule agonists, cell-based qHTS assay: qHTS cell viability counter screen (AID 1963581). Also: nearly all actives have a fitted effect of over 45% in size. The method in brief:
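Counter screen read by CellTiter-Glo luminescence (ATP content, 30 min at room temperature), run in the same wells as the beta-lactamase reporter read. HCT-116 p53RE-bla cells saw compounds for 16 h at 37 C.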

The target of test [7] is 5-hydroxytryptamine receptor 2A (Homo sapiens) (UniProt P28223). Put plainly: 5-hydroxytryptamine receptor 2A (HTR2A) small molecule agonists, cell-based qHTS assay (AID 1963587). Also: nearly all actives have a fitted effect of over 30% in size. The method in brief:
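CHO cells stably expressing human HTR2A, plated 18 h, loaded with calcium dye 1 h at 37 C. Agonist mode: compounds added and intracellular calcium fluorescence recorded kinetically for 2 min at 1 sec intervals.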

Test [8] addresses Muscarinic acetylcholine receptor M1 (Homo sapiens) (UniProt P11229). Nature of the test: Cholinergic receptor muscarinic 1 (CHRM1) small molecule antagonists, cell-based qHTS assay (AID 1963588). Also: nearly all actives have a fitted effect of over 40% in size. Also: potency is read from the fitted curve at half-maximal effect. The method in brief:
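Compounds were tested at 15 concentrations in three independent runs. Dye-loaded CHRM1-CHO cells were exposed 5 min at room temperature before stimulation by acetylcholine added at 50nM. Intracellular calcium was read kinetically on FDSS for 3 min.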

Test [9] has the same target. Put plainly: Cholinergic receptor muscarinic 1 (CHRM1) small molecule agonists, cell-based qHTS assay (AID 1963589). Also: nearly all actives have a fitted effect of over 35% in size. Also: potency is read from the fitted curve at half-maximal effect. The method in brief:
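Agonist-mode calcium-flux screen: compounds at 15 concentrations, three independent runs, were pin-transferred onto dye-loaded human CHRM1-CHO cells. Fluorescence was then recorded kinetically every second over minutes.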

Test [10] is described as follows: cAMP Responsive Elements (CRE) small molecule agonists, cell-based qHTS assay (AID 1963590). The method in brief:
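Agonist mode: compound added to CRE-bla HEK 293T cells (2,000/well, 18 h after plating) for 3 h at 37 C/5% CO2. Reporter activity detected via FRET beta-lactamase substrate, 2 h room-temperature loading.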

The nature of test [11]: cAMP Responsive Elements (CRE) small molecule antagonists, cell-based qHTS assay (AID 1963591; active = well fitted inhibition curve with a large enough effect in the signal ratio in the repeat runs, not every such curve was filed as active; the % refers to the signal ratio). The method in brief: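 Antagonist mode: compounds are added alongside the adenylyl cyclase activator NKH477 (0.25 uM final) to CRE-bla HEK293T cells for 3 h. LiveBLAzer FRET substrate, 2 h at room temperature, reports bla expression.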
The target in test [12] is Beta-2 adrenergic receptor (Homo sapiens) (UniProt P07550). Put plainly: Adrenergic beta2 receptor (ADRB2) small molecule antagonists, cell-based qHTS assay (AID 1963592). Also: series mostly up to about 92 µM; nearly all actives have a fitted effect of over 50% in size. The method in brief: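 Assay format: CHO-ADRB2 cells, 18-20hr seeding at 37C/5% CO2, then compound plus 1nM isoproterenol agonist mix for 0.5hr RT. Homogeneous time-resolved fluorescence cAMP detection after 1hr, expressed as 665/615 nm ratio.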
Sequence of Beta-2 adrenergic receptor (Homo sapiens) (P07550 whole entry, looked up): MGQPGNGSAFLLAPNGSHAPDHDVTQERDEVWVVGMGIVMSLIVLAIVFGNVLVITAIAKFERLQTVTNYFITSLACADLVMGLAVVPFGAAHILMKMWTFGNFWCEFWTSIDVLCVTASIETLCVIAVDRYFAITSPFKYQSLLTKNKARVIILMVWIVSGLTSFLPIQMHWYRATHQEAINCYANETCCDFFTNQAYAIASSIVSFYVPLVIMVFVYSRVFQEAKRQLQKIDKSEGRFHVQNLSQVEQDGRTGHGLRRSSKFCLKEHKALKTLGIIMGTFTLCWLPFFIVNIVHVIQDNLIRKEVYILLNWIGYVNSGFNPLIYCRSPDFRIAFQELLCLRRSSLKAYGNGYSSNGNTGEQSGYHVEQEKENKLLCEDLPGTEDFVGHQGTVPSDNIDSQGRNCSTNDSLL

Test [13] shares this target. Put plainly: Adrenergic beta2 receptor (ADRB2) small molecule agonists, cell-based qHTS assay (AID 1963593).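 Also: CHO cells stably overexpressing human ADRB2.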 The method in brief:
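CHO cells stably over-expressing ADRB2 were plated overnight at 37C, then dosed with compounds plus a stimulation mix containing 100uM IBMX and 25uM Ro-20-1724 for 0.5hr at room temperature. cAMP was measured by HTRF competition, 1hr.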

For test [14], the target named is D(2) dopamine receptor (Homo sapiens) (UniProt P14416). Nature of the test: Dopamine D2 receptor (DRD2) small molecule agonists, cell-based qHTS assay (AID 1963594). Also: nearly all actives have a fitted effect of over 35% in size. The method in brief:
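HEK293 cells stably expressing human DRD2, pre-treated with PDE inhibitor Ro20-1724 (0.1 mM final) and compound 10 min at room temperature, then stimulated with NKH477 (200nM […]) for 30 min. cAMP read by HTRF (665/620 nm).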

The target is the same in test [15]. Put plainly: Dopamine D2 receptor (DRD2) small molecule antagonists, cell-based qHTS assay (AID 1963595; active = well fitted inhibition curve with a large enough effect in the signal ratio in the repeat runs, with a control signal flat; the % refers to the signal ratio). The method in brief: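 DRD2-HEK293; 0.1 mM Ro20-1724; cpd 10 min RT; NKH477 200 nM + quinpirole 12 nM, 30 min RT; HTRF cAMP (cAMP-d2/anti-cAMP cryptate), 665/620 nm ratio after 1 h.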
Test [16] is described as follows: G protein-coupled receptor (GPCR) small molecule agonists, calcium flux assay: HEK293 wild type cell line counter screen (AID 1920065). The method in brief: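 Calcium flux counter screen: compound added in agonist mode at 15 concentrations in triplicate to dye-loaded parental HEK293 cells. Fluorescence (480/540) read kinetically for 3 min; ATP served as positive control.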
On the technique in general: Calcium assays in cells follow changes in intracellular calcium, usually with a dye or a luminescent sensor.

Test [17] concerns the target 5-hydroxytryptamine receptor 2A (Homo sapiens) (UniProt P28223). Nature of the test: 5-hydroxytryptamine receptor 2A (HTR2A) small molecule antagonists, cell-based qHTS assay (AID 1963586). Also: nearly all actives have a fitted effect of over 45% in size. The method in brief:
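CHO cells stably expressing human HTR2A were plated for 18 h at 37 C, then loaded with calcium dye for 1 h. Compounds were preincubated 5 min at room temperature before DOI (4 nM solution) was added. Kinetic fluorescence was read for 3 min.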

Test [18] is described as follows: p53 small molecule agonists, cell-based qHTS assay with rat liver microsomes (AID 1963578). The method in brief:
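Agonist mode in p53RE-bla reporter cells, with compounds co-incubated 16 h at 37 C alongside 0.5 mg/mL rat liver microsomes and 0.5 mg/mL NADPH (final), followed by a 2 h LiveBLAzer detection step.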

The nature of test [19]: p53 small molecule agonists, cell-based qHTS assay (AID 1963582; active = well fitted activation curve with a large enough effect in the signal ratio in the repeat runs, not every such curve was filed as active; the % refers to the signal ratio). The method in brief:
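Read-out is beta-lactamase FRET fluorescence after 2 h at room temperature with LiveBLAzer B/G substrate. p53 response element-bla cells were treated 16 h at 37 C with compounds in DMSO, added 5 h after seeding.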

Sequence of Gonadotropin-releasing hormone receptor (Homo sapiens) (P30968 whole entry, looked up): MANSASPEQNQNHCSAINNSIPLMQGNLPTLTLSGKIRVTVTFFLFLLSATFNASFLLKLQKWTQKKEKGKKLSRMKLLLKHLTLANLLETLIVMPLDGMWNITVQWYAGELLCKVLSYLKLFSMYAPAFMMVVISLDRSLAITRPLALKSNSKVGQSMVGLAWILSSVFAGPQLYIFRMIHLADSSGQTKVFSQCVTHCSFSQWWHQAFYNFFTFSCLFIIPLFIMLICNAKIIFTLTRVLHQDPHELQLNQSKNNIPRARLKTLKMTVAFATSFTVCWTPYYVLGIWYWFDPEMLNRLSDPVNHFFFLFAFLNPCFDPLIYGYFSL
Sequence of D(2) dopamine receptor (Homo sapiens) (P14416 whole entry, looked up): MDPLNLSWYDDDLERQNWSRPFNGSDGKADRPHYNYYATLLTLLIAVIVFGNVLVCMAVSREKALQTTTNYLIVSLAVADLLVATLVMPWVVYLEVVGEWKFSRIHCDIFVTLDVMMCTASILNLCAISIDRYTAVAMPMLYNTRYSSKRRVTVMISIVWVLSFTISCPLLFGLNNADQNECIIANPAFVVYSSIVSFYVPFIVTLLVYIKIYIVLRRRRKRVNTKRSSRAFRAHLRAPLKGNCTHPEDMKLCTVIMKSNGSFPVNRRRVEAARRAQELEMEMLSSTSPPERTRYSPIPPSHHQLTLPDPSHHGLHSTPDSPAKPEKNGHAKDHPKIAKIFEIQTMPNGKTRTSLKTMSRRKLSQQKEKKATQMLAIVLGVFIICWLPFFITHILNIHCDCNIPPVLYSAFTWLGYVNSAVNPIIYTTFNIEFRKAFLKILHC
Sequence of 5-hydroxytryptamine receptor 2A (Homo sapiens) (P28223 whole entry, looked up): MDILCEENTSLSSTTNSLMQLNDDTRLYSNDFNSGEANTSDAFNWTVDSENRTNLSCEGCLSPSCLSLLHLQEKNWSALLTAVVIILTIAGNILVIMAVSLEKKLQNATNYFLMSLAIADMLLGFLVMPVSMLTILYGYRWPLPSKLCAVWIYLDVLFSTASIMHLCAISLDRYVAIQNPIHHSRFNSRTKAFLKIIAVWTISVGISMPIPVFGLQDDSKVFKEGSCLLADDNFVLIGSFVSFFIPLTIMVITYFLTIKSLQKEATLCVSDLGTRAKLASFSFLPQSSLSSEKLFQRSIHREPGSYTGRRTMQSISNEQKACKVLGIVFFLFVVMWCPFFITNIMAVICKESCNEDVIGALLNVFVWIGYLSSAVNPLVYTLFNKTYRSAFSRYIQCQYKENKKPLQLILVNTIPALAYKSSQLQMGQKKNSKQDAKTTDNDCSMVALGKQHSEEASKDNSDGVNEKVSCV
Sequence of Muscarinic acetylcholine receptor M1 (Homo sapiens) (P11229 whole entry, looked up): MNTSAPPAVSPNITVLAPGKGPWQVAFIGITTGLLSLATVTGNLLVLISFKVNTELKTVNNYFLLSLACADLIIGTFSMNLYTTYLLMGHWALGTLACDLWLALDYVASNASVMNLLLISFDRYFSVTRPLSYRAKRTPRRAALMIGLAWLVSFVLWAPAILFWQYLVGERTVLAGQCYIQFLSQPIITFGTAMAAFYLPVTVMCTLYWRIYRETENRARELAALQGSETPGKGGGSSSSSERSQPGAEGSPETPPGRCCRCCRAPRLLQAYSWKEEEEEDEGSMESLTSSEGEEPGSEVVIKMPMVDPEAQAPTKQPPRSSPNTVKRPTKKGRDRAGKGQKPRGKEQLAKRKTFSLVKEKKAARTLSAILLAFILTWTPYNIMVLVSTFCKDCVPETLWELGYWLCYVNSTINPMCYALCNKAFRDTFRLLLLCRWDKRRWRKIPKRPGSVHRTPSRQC

`O=C(O)c1ccc2cc(C(=O)O)ccc2c1`: the Potency result in test [1], in [2], in [3], in test [4], in [5] and in test [6] was “inactive” throughout. The Potency entry in [7], in test [8], in test [9], in test [10], in test [11] and in [12] was “inactive” in each case. The Potency result in [13], in [14] and in test [15] was “inactive” each time.
Consider `CC(C)(C)c1ccc(N)cc1`, for which the Potency result in test [1], in test [2], in [3], in test [16], in [4] and in [6] was “inactive” throughout. Besides, the Potency result in test [17], in test [8], in test [9], in test [10], in [11] and in test [12] was “inactive” in each case. The Potency result in [13], in test [14] and in [15] was “inactive” in each case.
On to `CCNCCO`, for which the Potency entry in test [1], in test [2], in test [3], in test [16], in test [4] and in test [5] was “inactive” each time. Also, the Potency result in [17], in test [7], in test [8], in test [9], in test [10] and in test [11] was “inactive” in each case. Besides, the Potency result in test [12], in test [13], in test [14] and in test [15] was “inactive” each time.
For `COc1nc(C)nc(Cl)c1NC1=NCCN1`, the Potency result in test [1], in [2], in test [3], in test [16], in [4] and in test [5] was “inactive” throughout. Also, the Potency entry in test [6], in test [10], in test [11], in [12], in test [13] and in test [14] was “inactive” each time. Also, the Potency result in test [15] is “inactive”.
In the case of `C/C=C/C(=O)C1=C(C)CCCC1(C)C`, the Potency entry in [1], in test [2], in test [3], in test [18], in test [5] and in [6] was “inactive” each time. Also, the Potency entry in test [19], in test [7], in test [9], in test [10], in test [11] and in test [12] was “inactive” each time. In addition, the Potency result in test [14] and in test [15] was “inactive” in each case.
`CCOC(=O)Nc1ccc2c(c1)N(C(=O)CCN1CCOCC1)c1ccccc1S2`: the Potency result in test [1], in test [2], in [3], in test [16], in test [5] and in test [6] was “inactive” throughout. In addition, the Potency result in test [7], in test [9], in test [10], in test [12], in test [13] and in test [14] was “inactive” each time. The Potency entry in test [15] is “inactive”. Besides, in test [8], the Potency is 918 nM (active).
Turning to `CC(=O)OC(C)C[N+](C)(C)C` (configuration not stated), the Potency result in test [1], in [2], in test [18], in test [4], in [5] and in [6] was “inactive” throughout. In addition, the Potency entry in test [17], in test [7], in test [10], in test [11], in [12] and in test [14] was “inactive” throughout. Moreover, in [15], the Potency entry was “inactive”. Besides, the Potency in [3] is 1070 nM (active); in test [9] it was 151 nM (active).

(Values after PubChem BioAssay (Tox21).)
